The record followed here is PubChem BioAssay (Tox21).

Results filed as inconclusive are left out. Calls of active or inactive are those of the source. Calls come from the whole dose curve; as a rule, active = well fitted cell-killing curve with a large enough effect in the repeat runs; inconclusive = weak or mixed curves, or effect the other way; inactive = flat fitted curve, though single readings scatter.
% is set by controls: 0 for no effect and ±100 for the full control effect.

The experiment is described as follows: qHTS assay to identify small molecule antagonists of the retinoid acid receptor (RAR) signaling pathway - cell viability counter screen (AID 1159551). Note: nearly all actives have a fitted effect of over 35% in size. Conditions: C3RL4 cells viability, ATP luminescence (CellTiter-Glo), 6 h; series mostly up to 92.4 µM; activity change, negative = cytotoxicity: at the top concentration. The source says: U.S. Tox21 Program National Center for Advancing Translational Sciences [NCATS] NIH Chemical Genomics Center [NCGC] U.S. Environmental Protection Agency [EPA] National Institutes of Environmental Health Sciences [NIEHS] National Toxicology Program [NTP] U.S. Food and Drug Administration [FDA] Tox21 Assay Overview: All-trans Retinoic acid (atRA) is the potent natural metabolite of retinol and plays an important role in normal embryonic development and maintenance of cellular phenotype in adult animals. atRA is the activating ligand for the retinoic acid receptors (RARs) which form heterodimers with retinoid X receptors (RXRs) on the retinoic acid response element (RARE). Through activation of the RAR/RXRs nuclear receptors, atRA regulates the transcription of a large number of protein-coding genes and regulatory RNAs. Intracellular levels of atRA are controlled by the retinol signaling pathway (RSP) that regulates the biosynthesis and catabolism of atRA to maintain physiological levels. Chemicals that interfere with the RSP can cause abnormal intracellular levels of atRA and therefore are potential developmental toxicants. To assess compounds for the potential adverse effect on embryonic development through interfering with retinol signaling, a cell-based RARE luciferase reporter gene assay was used. C3RL4 cell line (OARSA/CFSAN/FDA, Laurel, MD) was used to screen Tox21 10K compound library for identifying inhibitors of the RSP. Also cytotoxicity was assessed by determining the viability of cells based on the quantitation of ATP.
Tox21 Assay Protocol Summary: C3RL4 cells were seeded at 1,000/well in 4 uL of assay medium into white solid 1,536-well tissue culture plates (Greiner Bio-One North America Inc. Monroe, NC) using a Multidrop Combi (Thermo Scientific, Waltham, MA) dispenser. After incubation at 37 C and 5% CO2 for an overnight, 23 nL of compounds dissolved in DMSO, positive control or DMSO only were transferred by a Pintool station (Kalypsys, San Diego, CA). One ul of 1 uM (final concentration) of Retinol was added right after the compound addition by using a Flying Reagent Dispenser (FRD) (Aurora Discovery, San Diego, CA). After 6 hr incubation at 37 C and 5% CO2, 5 uL of CellTiter-Glo reagent (Promega Corporation, Madison, WI) was added to each assay plate using an FRD. Luminescence was quantified on a ViewLux plate reader (PerkinElmer, Waltham, MA) after 30 min incubation at room temperature.
Take `Cc1cc(-c2ccccc2)nnc1NCCN1CCOCC1`: the “activity change, negative = cytotoxicity” value was 0.938% [at 42.5 µM] (inactive).
In the case of `[O-][n+]1cccc(/C(Cl)=N/OC[C@@H](O)CN2CCCCC2)c1`, the “activity change, negative = cytotoxicity” value was 6.03% [at 42.5 µM] (inactive).
With `CC(=O)OC1CCCCC1C(C)(C)C` (stereo not given), the “activity change, negative = cytotoxicity” value is 1.68% (inactive).
Turning to `CN1C[C@@H]2C[C@H]1CN2c1cc2c(cc1F)c(=O)c(C(=O)O)cn2C1CC1`, the activity change, negative = cytotoxicity was -0.0754% [at 19 µM] (inactive).
Regarding `CCCC(=O)Nc1ccc(OCC(O)CNC(C)C)c(C(C)=O)c1` (stereo not given), the “activity change, negative = cytotoxicity” value was 1.94% [at 42.5 µM] (inactive).
`CC1(C)Oc2ccc(C#N)cc2[C@@H](N2CCCC2=O)[C@@H]1O`: the “activity change, negative = cytotoxicity” value was -2.75% [at 42.5 µM] (inactive).
The figure for `Cc1ccc(C)c([N+](=O)[O-])c1` is 1.86% (inactive).
Regarding `COC(=O)CCCCC(=O)O`, the “activity change, negative = cytotoxicity” value is 1.27% (inactive).
Take `CN(C)CCOC(=O)C(c1ccccc1)C1(O)CCCC1` (stereo not given): the “activity change, negative = cytotoxicity” value is -5.5% [at 42.5 µM] (inactive).
As to `CCCCCCCCCCCCCBr`, the “activity change, negative = cytotoxicity” value is 4.42% (inactive).
As to `Cn1c(=O)c2c(ncn2CCO)n(C)c1=O`, the “activity change, negative = cytotoxicity” value was 0.721% [at 42.5 µM] (inactive).
As to `CC(C)OC(=O)OCOP(=O)(CO[C@H](C)Cn1cnc2c(N)ncnc21)OCOC(=O)OC(C)C`, the “activity change, negative = cytotoxicity” value was -0.683% [at 42.5 µM] (inactive).
As to `Cc1ccccc1C(N)=O`, the “activity change, negative = cytotoxicity” value was 3.35% (inactive).
As for `Nc1nc(-c2ccccc2)c(Br)c(=O)[nH]1`, the “activity change, negative = cytotoxicity” value is 3.38% [at 42.5 µM] (inactive).
The figure for `CCC(=O)Oc1ccc2c(c1)CC[C@@H]1[C@@H]2CC[C@@]2(C)[C@H]1C[C@@H](OC(=O)CC)[C@@H]2OC(=O)CC` is 0.425% [at 42.5 µM] (inactive).
For the compound `CC(N)CCCC(C)(C)O` (stereo not given), the “activity change, negative = cytotoxicity” value is 4.18% [at 42.5 µM] (inactive).
The figure for `CSc1cnccn1` is 1.15% (inactive); for `O=C1NC(c2ccccc2)(c2ccccc2)C(=O)N1COP(=O)(O)O` it is 1.7% [at 42.5 µM] (inactive); for `C=CCSSCCC` it is -0.642% (inactive).
Take `O=C1OCCO1`: the “activity change, negative = cytotoxicity” value is -2.7% (inactive).
The figure for `OCCN1CCOCC1` is 3.71% (inactive).
As for `NCC1(Cc2noc(=O)[nH]2)CCCCC1`, the “activity change, negative = cytotoxicity” value is 1.59% (inactive).
Take `c1ccc2c(CC3=NCCN3)cccc2c1`: the “activity change, negative = cytotoxicity” value was -0.148% [at 42.5 µM] (inactive).
For the compound `CC1CC(=O)CC(C)(C)C1` (stereo not given), the “activity change, negative = cytotoxicity” value was -0.443% (inactive).
The figure for `CC(=O)C(C)O` (stereo not given) is 3.01% (inactive); for `CC(=O)CCC1=C(C)CCCC1(C)C` it is 2.62% (inactive).
Turning to `CC(C)OC(=O)CCC(=O)OC(C)C`, the “activity change, negative = cytotoxicity” value was -2.36% (inactive).
Consider `CCCCC1CCC(O)CC1` (stereo not given), for which the “activity change, negative = cytotoxicity” value was 1.07% (inactive).
The figure for `OCC1CCC(CO)CC1` (stereo not given) is -3.87% (inactive); for `CCC(C)C(C)=O` (stereo not given) it is 3.32% (inactive).
In the case of `Fc1ccccc1`, the “activity change, negative = cytotoxicity” value is 1.43% (inactive).
As to `C=CCCCC`, the “activity change, negative = cytotoxicity” value is -1.58% (inactive).
In the case of `CCOC(=O)CC1(C)OCC(C)O1` (stereo not given), the “activity change, negative = cytotoxicity” value is 3.27% (inactive).
Consider `CNCCS(=O)(=O)O`, for which the “activity change, negative = cytotoxicity” value was 0.68% (inactive).
Regarding `CC(=O)C1C(=O)C=C(C)OC1=O` (stereo not given), the “activity change, negative = cytotoxicity” value was 1.39% (inactive).
Consider `N[C@@H](CSCCCO)C(=O)O`, for which the activity change, negative = cytotoxicity was 5.07% [at 19 µM] (inactive).
On to `C=Cc1ccc(C(C)(C)C)cc1`, for which the “activity change, negative = cytotoxicity” value was 4.29% (inactive).
As to `CC(C)(CO)C(O)C(=O)NCCCO` (stereo not given), the “activity change, negative = cytotoxicity” value is 1.76% (inactive).
In the case of `CCCCCC/C=C/C(=O)OC`, the “activity change, negative = cytotoxicity” value is 5.52% (inactive).
For the compound `Cc1c(NC(=O)c2cccnc2)c(=O)n(-c2ccccc2)n1C`, the “activity change, negative = cytotoxicity” value was 3.57% [at 42.5 µM] (inactive).
